Results: the supplement of paper PMC10338343
± gives the standard deviation. Whole data set: some 6,200 sequences, median “pre-steady-state target cleavage rate” near 0.29, cut for the highest 2% near 2. The sample holds the highest values, similar sequences and a random draw of the others, so the mix is not that of the screen.

Tested on: MIWI (PIWIL1) piRISC loaded with piRNA #1 (30 nt)
Test: pre-steady-state target cleavage rate (min^-1); MIWI and MILI are mouse PIWI proteins and EfPiwi is from a freshwater sponge; tags in brackets are library labels; higher = faster piRNA-guided slicing of the target
Conditions: guide: piRNA #1 5'p-UGAGGUAGUAGGUUGUAUAGUAUCCAGAGG; auxiliary factor: 500 nM mouse GTSF1
Procedure, shortened: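 The pre-steady-state cleavage rate was obtained by Cleave-'n-Seq with a burst-and-steady-state fit. A transcribed, DNA-blocked target RNA library (0.1 nM) was mixed with 1 nM active affinity-purified piRISC carrying one synthetic guide, with or without 500 nM GTSF1 partner protein, in HEPES–potassium acetate buffer at 33 °C for 0–8 or 0–960 min. Uncleaved targets were sequenced and normalised to depth and to weakly complementary targets, with three trials pooled and k3 capped at 0.0001 min^-1.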

Sequence | pre-steady-state target cleavage rate
GGAGUGGAUACUAUACUACCUACAACCUCA | 0.428 ± 0.052
GCUCCGGAUACUAUACAACCUACUACCUCA | 1.81 ± 0.12
CCUCUCGAUACUAAACAACCUACUACCUCA | 2.13 ± 0.14
GGAGACCAUACUAAACAACCUACUACCUGA | 0.604 ± 0.08
GGAGAGGAUACUAUACAACCUACCUACCUCA | 1.05 ± 0.059
CCUCUGGAUACUAUAGAACCUACAACCUCA | 0.0249 ± 0.007
GGUCUGGCUACUAUACAACCUACUACCUCA | 1.99 ± 0.11
GGUCUGAUACUAUACAACCUACUACCUCA | 1.79 ± 0.1
GGAGACCUAACUAUACUAGCUACUACCUCA | 0.0132 ± 0.006
CCUCUGGUUACUAUACAACCUACAACCUCA | 1.28 ± 0.089
GCUCUGGAUACUAUACAACCUACUACUCUCA | 2.07 ± 0.12
CCUCUGGAUACUAUACAACCUACUACUCA | 1.76 ± 0.15
CCUCUGGAUACUAUACAACCACUACCUCA | 0.033 ± 0.0096
GGAGUGGAUACUAUCAACCUACUACCUCA | 1.58 ± 0.11
GCUCUCGAUACUAUUCAACCUACUACCUCA | 1.86 ± 0.11
CCUAUGGAUACUAUACAACCUACUACCUCA | 2.15 ± 0.12
GCUCUUGAUACUAUACAACCUACUACCUCA | 2.03 ± 0.11
CCCUCUGGAUACUAUACAACCUACUACCUCA | 2.25 ± 0.12
GGUCUGGAUACAAUACUACCUACUACCUCA | 1.09 ± 0.092
CCUCUUGGAUACUAUACAACCUACUACCUCA | 2.3 ± 0.12
CCUCUAGGAUACUAUACAACCUACUACCUCA | 2.12 ± 0.12
CCUCUCGAUACUAUACAACCUACAACCUCA | 1.34 ± 0.077
GGACUGGAUACUAUACAACCUAUUACCUCA | 0.86 ± 0.075
CCUCGGAUACUAUACAACCUACUACCUCA | 1.96 ± 0.13

Sequence | pre-steady-state target cleavage rate
GGAGACGAUACUUUACAACCUACUAGCUCA | 0.142 ± 0.027
GGAGUGGAUACUAUACAACCUACUGACCUCA | 0.489 ± 0.043
GCUCUGGAUACUAUCCAACCUACUACCUCA | 2.05 ± 0.14
GGUCUGGAUACUAUACAACCUACUACCUCC [g2:g28:cont:t1C] | 1.54 ± 0.11
CCUUCUGGAUACUAUACAACCUACUACCUCA | 2.22 ± 0.12
GGAGACCUUACUAUACAAGCUAGUACCUCA | 0.471 ± 0.033
GCUCUGGAUACAUAUACAACCUACUACCUCA | 1.54 ± 0.083
GCUCUCCUUACUAUACAACCUACUACCUCA | 1.85 ± 0.12
CCUCUGGAUACUAUACAACCUCACUACCUCA | 0.0086 ± 0.0033
GGAGACCUAACUAAACAACCUACUAGCUCA | 0.0502 ± 0.019
GGAGUGGAUACUAAUACAACCUACUACCUCA | 1.4 ± 0.1
CCUUGGAUACUAUACAACCUACUACCUCA | 2.26 ± 0.14
GGAGACCUAUGAUAACAACCUACAUGGAGA [g8:g16:cont:t1A] | < 0.0001
GCUCUGGAUACUAUACAACCUACUACCUAA | 1.83 ± 0.12
GGUCUGGUUACAAUACAACCUACUACCUCA | 1.59 ± 0.12
GGAGACCUAUGAUAUGUACCAACAACCUCA | < 0.0001
GCAUCUGGAUACUAUACAACCUACUACCUCA | 1.82 ± 0.087
CCUCUGGAUACUAUACAACCUAACUACCUCA | 0.0333 ± 0.0068
GCUGACGAUACUAUACAACCUACUACCUCA | 1.84 ± 0.1
CCUCUGGAUACUAUACAACCUACUACCUAA | 1.9 ± 0.1
GGAGACGAUACAAUACAACCUACUUCCUCA | 0.408 ± 0.056
GGAGACCAUACUAUACAACCUACUUCCUCA | 0.666 ± 0.054
GGAGUGCAUACUAUACAACCUACUACCUGA | 0.513 ± 0.077
GGAGUGGAUACUUUACAACCUACUACCUCA | 1.53 ± 0.086

Sequence | pre-steady-state target cleavage rate
GGAGAGAUACUAUACAACCUACUACCUCA | 1.89 ± 0.11
CCUCAGGAUACUAUACAACCUACUAGCUCA | 1.13 ± 0.056
GCUCUGGAUACUAUACAACCUACUACCUCC [g2:g29:cont:t1C] | 2 ± 0.13
CCACUCGAUACUAUACAACCUACUACCUCA | 2.13 ± 0.14
CCUCAUGGAUACUAUACAACCUACUACCUCA | 2.31 ± 0.13
GGAGACCUAUGUAUACAACCUACUACUCA | 0.00349 ± 0.0019
GGAGACCUAAAUAUACAACCUACUACCUCA | 0.106 ± 0.021
CCUCUGGAUACUAUACAACCUACUACCUCU [g2:g30:cont:t1U] | 2.36 ± 0.14
GGACUGGAUACUAUACAACGUUCUACCUCA | 0.107 ± 0.014
GGACUGGAUACAAUACAAGCUACUACCUCA | 0.683 ± 0.041
GGUCUGCAUACUAUACAACCUACUACCUGA | 0.677 ± 0.13
GGUCUCGAUACUAUACAACCUACUACCACA | 0.758 ± 0.064
GGAGACCUUACUAUACAACCUACUACCUGA | 0.777 ± 0.077
GGACUCGAUUCUAUACAACCUACUACCUCA | 1.61 ± 0.14
GCUCUGGAUAGUAUACUACCUACUACCUCA | 0.858 ± 0.049
CCUCACCAUACUAUACAACCUACUACCUCA | 2.03 ± 0.12
CCUCUCCAUACUAUACAACCUACUACCUCA | 2.04 ± 0.12
GCUCAGGUUACUAUACAACCUACUACCUCA | 2.01 ± 0.12
GGUGUGGUUACUAUACAACCUACUACCUCA | 1.54 ± 0.097
GGUCUGGCAUACUAUACAACCUACUACCUCA | 1.86 ± 0.12
CCUCUGGUUACUUUACAACCUACUACCUCA | 2.24 ± 0.16
GGUCUGGUUUCUAUACAACCUACUACCUCA | 1.8 ± 0.12
GCAGUGGAUACUAUACAACCUACUACCUCA | 1.85 ± 0.095
GCUCUGGAUACUAUACAACCUACUACUCA | 1.64 ± 0.14

Sequence | pre-steady-state target cleavage rate
GCUUCUGGAUACUAUACAACCUACUACCUCA | 1.94 ± 0.091
GGAGACCAUACUAUACAACCUACUACCAUCA | 1.35 ± 0.087
GGAGACGAAAGUAUACAACCUACUACCUCA | 0.527 ± 0.062
GGUCACCAUACUAUACAACCUACUACCUCA | 1.77 ± 0.11
GGAGACGAUACUAUACAACCUACAUCCUCA | 0.342 ± 0.029
GGAGACCAAACUAUACAACCUAGUACCUCA | 0.226 ± 0.033
GCUCGGGAUACUAUACAACCUACUACCUCA | 1.5 ± 0.071
GGUCUGCAUACUAUACAACCUACUACCUCA | 1.71 ± 0.1
GGACAGGAUACUAAACAACCUACUACCUCA | 1.64 ± 0.11
GCUCUCGAUACUAAACAACCUACUACCUCA | 1.81 ± 0.12
GGAGUGCAUAGUAUACAACCUACUACCUCA | 0.659 ± 0.04
GGAGUGGUUACUAUAGAACCUACUACCUCA | 1.24 ± 0.08
GGUCUGGAUAGUAUACAACGUACUACCUCA | 0.319 ± 0.047
GGAGUGCAUUCUAUACAACCUACUACCUCA | 1.32 ± 0.11
GGUCUGGUUACUAUACAACCUACUACCUCA | 1.87 ± 0.11
GGAGACCUAUGUAUACAACCUACUCACCUCA | 0.144 ± 0.027
GGUCUGGAUACUAUACAACCUUACUACCUCA | 0.00317 ± 0.0022
GGUGUGGAUACUAUACAACCUUCUACCUCA | 0.734 ± 0.033
CCUCUGGAUACUAUACAACCUACUACUCUCA | 2.32 ± 0.16
GGACUGGAUGCUAUACAACCUACUACCUCA | 1.82 ± 0.15
GGAGACCUAUCUAUAGAACCUAGUACCUCA | 0.0363 ± 0.0089
GCUCUCGGAUACUAUACAACCUACUACCUCA | 1.76 ± 0.088
GCUCUGCAUACUAUACAACCUACUACCUCA | 1.96 ± 0.11
